Results published in the supplement of paper PMC13380429.

System: Vero E6 infected with SARS-CoV-2
Assay: inhibition of SARS-CoV-2 cytopathic effect; higher = more antiviral protection, active = above 15
Conditions: 48 h

Measured: inhibition of SARS-CoV-2 cytopathic effect

O=C(/C=C/c1ccc2ccc(C(F)(F)F)cc2n1)c1ccncc1
inactive: 1 nM 1.93% | 8.33 nM 0% | 100 nM -3.01% | 833.33 nM 0.28% | 10000 nM 5.19%

NC(=O)CN1CC(O)CC1=O (stereo not given) [oxiracetam]
inactive: 1 nM 1.13% | 8.33 nM 0.12% | 100 nM 0.71% | 833.33 nM 4.22% | 10000 nM 0.29%

CN(C)CCC(c1ccc(Br)cc1)c1ccccn1 (stereo not given) [brompheniramine]
inactive: 1 nM 4.45% | 8.33 nM 3.77% | 100 nM -3.1% | 833.33 nM -0.09% | 10000 nM -4.65%

CC(C)(Sc1ccc(CCN(CCCCC2CCCCC2)C(=O)NC2CCCCC2)cc1)C(=O)O
inactive: 1 nM -11.4% | 8.33 nM -10% | 100 nM -5.76% | 833.33 nM -3.65% | 10000 nM -8.5%

c1cc(-c2sc(-c3ccncc3)c(-c3ccncc3)c2-c2ccncc2)ccn1
inactive: 1 nM -1.78% | 8.33 nM -0.14% | 100 nM -3.51% | 833.33 nM -4.39% | 10000 nM -5.36%

COc1cc(C(=O)NCC2(N(C)C)CCCC2)cc(OC)c1OCc1ccccc1
inactive: 1 nM 0.5% | 8.33 nM 4.04% | 100 nM 5.81% | 833.33 nM -2.21% | 10000 nM -8%

Cc1cccc(NC(=O)N[C@@H]2N=C(c3ccccc3)c3ccccc3N(C)C2=O)c1
inactive: 1 nM -0.47% | 8.33 nM 1.7% | 100 nM 0.28% | 833.33 nM 0.31% | 10000 nM 0.03%

CC(C[N+](C)(C)C)OC(N)=O (stereo not given) [bethanechol]
inactive: 1 nM -5.4% | 8.33 nM 2.96% | 100 nM -4.87% | 833.33 nM -5.89% | 10000 nM -6.25%
